In PubChem BioAssay one finds z-score and composite z-score data, which are given here for eight compounds.

Test [1] can be described thus: A549 cell viability effects, profiling panel, calcein-AM fluorescence, 48 h, basal (AID 1162). Note: test concentration not given here. To be noted: higher = more signal.
A short description of test [2]: adipocyte viability effects, profiling panel, cell-based, 3T3-L1 adipocytes, calcein-AM fluorescence, 48 h, basal (AID 1163). Note: test concentration not given here. To be noted: 3T3-L1 adipocytes viability, higher = more signal.
Test [3] can be described thus: HepG2 cell viability effects, profiling panel, calcein-AM fluorescence, 48 h, basal (AID 1164). Note: test concentration not given here. The settings on record: higher = more signal.
Test [4] in a line: MM1S cell viability effects, profiling panel, calcein-AM fluorescence, 48 h, basal (AID 1165).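 Note: viability of MM1S multiple myeloma cells under basal unstimulated conditions; test concentration not given here.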 To be noted: higher = more signal.
Test [5] in a line: basal RPMI8226 viability, no added stimulus, profiling panel, cell-based, calcein-AM fluorescence, 48 h, PK04 Diversity Set (AID 1166).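 Note: cells grown under basal conditions without added stimulus; test concentration not given here.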 To be noted: RPMI8226 myeloma viability, higher = more signal.
Test [6] in a line: basal HepG2 mitochondrial membrane potential changes, profiling panel, cell-based, JC-1 fluorescence, 24 h, 100 nL compound (AID 1167). Note: test concentration not given here. The settings on record: higher = more signal.
Test [7] can be described thus: basal 3T3-L1 adipocyte mitochondrial potential changes, profiling panel, cell-based, JC-1 fluorescence, 3T3-L1 adipocytes, 24 h, 100 nL compound (AID 1168). Note: test concentration not given here. The settings on record: JC-1 mitochondrial fluorescence, higher = more signal, called active from +8 up or from −8 down.
Test [8] is described as follows: basal RPMI8226 mitochondrial membrane potential changes, profiling panel, cell-based, JC-1 fluorescence, 24 h, 100 nL compound (AID 1169). Note: test concentration not given here. To be noted: RPMI8226 myeloma, JC-1 mitochondrial potential fluorescence, higher = more signal.
Test [9] can be described thus: basal MM1S mitochondrial membrane potential changes, profiling panel, cell-based, JC-1 fluorescence, 24 h, 100 nL compound (AID 1170). Note: test concentration not given here. The settings on record: higher = more signal.
Test [10] in a line: A549 lung cancer cell viability effects, profiling panel, resazurin fluorescence, 24 h, PK04 Diversity Set (AID 1171). Note: test concentration not given here. The settings on record: higher = more signal, called active from +8 up or from −8 down.
Test [11] can be described thus: HepG2 liver cancer cell viability effects, profiling panel, resazurin fluorescence, 24 h, PK04 Diversity Set (AID 1172). Note: test concentration not given here. The settings on record: higher = more signal. Background: Resazurin is reduced to fluorescent resorufin, in cell work by metabolically active cells.
The nature of test [12]: basal S. cerevisiae growth modulation, no modifier, primary screen, OD600, strain BY4716, 24 h, basal condition (AID 1173). To be noted: OD600, 24 h, higher = more signal, called active from +8 up or from −8 down.
Test [13] is described as follows: MM1S myeloma cell viability, profiling panel, resazurin fluorescence, basal, 24 h, PK04 Diversity Set (AID 1174).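 Note: MM1S multiple myeloma cell line; test concentration not given here.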 The settings on record: higher = more signal, called active from +8 up or from −8 down.
Test [14] deals with Dihydroorotate dehydrogenase (quinone), mitochondrial (Plasmodium falciparum (isolate 3D7)) (UniProt Q08210). The experiment in a line: PfDHODH enzyme inhibitors, primary screen, biochemical, C-terminal His tag, absorbance 600 nm (AID 1175).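 Note: recombinant parasite enzyme with a five histidine tag at its C terminus; test concentration not given here.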 The settings on record: DCIP absorbance 600 nm, higher = more signal, called active from +8 up or from −8 down.
Chain of Dihydroorotate dehydrogenase (quinone), mitochondrial (Plasmodium falciparum (isolate 3D7)) (Q08210 whole entry, looked up): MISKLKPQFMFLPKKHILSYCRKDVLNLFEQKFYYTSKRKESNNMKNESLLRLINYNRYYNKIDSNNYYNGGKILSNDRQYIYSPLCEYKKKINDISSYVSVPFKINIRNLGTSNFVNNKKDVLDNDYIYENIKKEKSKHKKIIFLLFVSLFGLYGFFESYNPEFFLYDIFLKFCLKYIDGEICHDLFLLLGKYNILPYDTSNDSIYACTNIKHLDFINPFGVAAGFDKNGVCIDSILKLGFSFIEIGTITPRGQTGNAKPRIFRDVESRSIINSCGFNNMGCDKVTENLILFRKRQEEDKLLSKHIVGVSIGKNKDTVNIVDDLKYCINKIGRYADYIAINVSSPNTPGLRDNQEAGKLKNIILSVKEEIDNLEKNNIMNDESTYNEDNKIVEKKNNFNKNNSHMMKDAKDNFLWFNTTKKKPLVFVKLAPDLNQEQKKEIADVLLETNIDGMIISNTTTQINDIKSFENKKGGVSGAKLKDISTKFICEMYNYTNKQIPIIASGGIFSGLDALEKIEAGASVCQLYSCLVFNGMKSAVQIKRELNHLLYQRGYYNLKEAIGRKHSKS
Test [15] in a line: P. aeruginosa biofilm formation inhibitors, primary screen, strain PAO1, LB-PBS medium, absorbance 600 nm (AID 1176). Note: test concentration not given here. The settings on record: P. aeruginosa PAO1 growth/biofilm, A600, 12 h; higher = more signal.
Test [16] is described as follows: S. cerevisiae RM11-1a growth modifiers, primary screen, strain RM11-1a, OD600, basal, 24 h (AID 1177).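 Note: cultures grown under basal conditions with no added stressor; test concentration not given here.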 The settings on record: OD600, 24 h, higher = more signal, called active from +8 up or from −8 down.
Test [17] is described as follows: E. coli acrAB mutant growth effects, primary screen, E. coli filamentation inducers, strain DRC39, OD650, 24 h (AID 1178).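 Note: growth measured as culture turbidity by optical density at 650 nm; test concentration not given here.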 To be noted: higher = more signal, called active from +8 up or from −8 down.
Test [18] in a line: E. coli acrAB mutant growth effects, primary screen, E. coli filamentation inducers, strain DRC39, OD650, 48 h (AID 1179).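 Note: screen aims at cell division blockers that make cells filament.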 To be noted: E. coli DRC39 delta-acrAB growth, higher = more signal, called active from +8 up or from −8 down.
Test [19] can be described thus: RPMI8226 myeloma cell viability, profiling panel, resazurin fluorescence, basal, 24 h, PK04 Diversity Set (AID 1180).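 Note: RPMI8826 multiple myeloma cell line at 5000 cells per well; test concentration not given here.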 To be noted: higher = more signal.
The target in test [20] is E3 ubiquitin-protein ligase XIAP (Homo sapiens) (UniProt P98170). The experiment in a line: XIAP binders, primary screen, biophysical, small-molecule microarray, fluorescence 635 nm (AID 1181).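 Note: score merges 667 nm emission and signal to noise over triplicate slides.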 The settings on record: small-molecule microarray binding, higher = more signal.
Chain of E3 ubiquitin-protein ligase XIAP (Homo sapiens) (P98170 whole entry, looked up): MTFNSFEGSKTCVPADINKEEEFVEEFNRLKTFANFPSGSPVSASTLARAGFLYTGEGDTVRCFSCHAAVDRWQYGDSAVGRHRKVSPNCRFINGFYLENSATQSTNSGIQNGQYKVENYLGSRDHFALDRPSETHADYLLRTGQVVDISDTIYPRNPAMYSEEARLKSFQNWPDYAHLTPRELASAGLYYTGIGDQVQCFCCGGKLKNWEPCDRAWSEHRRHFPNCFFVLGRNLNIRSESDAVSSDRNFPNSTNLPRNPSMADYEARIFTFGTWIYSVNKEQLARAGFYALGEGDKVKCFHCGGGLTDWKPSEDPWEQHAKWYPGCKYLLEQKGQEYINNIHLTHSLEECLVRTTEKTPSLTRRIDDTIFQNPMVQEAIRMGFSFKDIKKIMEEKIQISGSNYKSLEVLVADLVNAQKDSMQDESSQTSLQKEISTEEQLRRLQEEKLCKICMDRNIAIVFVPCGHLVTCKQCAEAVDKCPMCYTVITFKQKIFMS

Active and inactive are the calls of the source. Unless noted, the rule behind the calls is not given here.

On to `COCCOC(=O)N1C(=O)[C@@]2(c3cc(C#CC4=CCCCC4)ccc31)[C@H](c1ccccc1OCCO)N1[C@H](c3ccccc3)[C@H](c3ccccc3)OC(=O)[C@H]1[C@@H]2C(=O)N1CCc2cc(OC)c(OC)cc2C1`, for which the z-score is 0.697 in test [1]; 0.186 in test [2]; 1.34 in [3]; 0.235 in [4]; -2.05 in [5]; 0.767 in test [6]. The z-score in test [7] was 3.23 (inactive); in [8] it was -1.06; in test [9], -1.32; in test [10], -0.926 (inactive); in [11], -0.605; in test [12], 1.46 (inactive). Moreover, the z-score is -0.347 (inactive) in test [13]; 1.92 (inactive) in [15]; 2.25 (inactive) in test [16]; -0.398 (inactive) in test [17]; 0.425 (inactive) in test [18]; -0.486 in test [19]. For the same compound, the figures for the composite z-score in test [14] and in test [20] were -0.349 (inactive) and -0.11, respectively.

Consider `COCCOC(=O)N1C(=O)[C@@]2(c3cc(C#CC4=CCCCC4)ccc31)[C@H](c1ccc(O)cc1)N1[C@H](c3ccccc3)[C@H](c3ccccc3)OC(=O)[C@H]1[C@@H]2C(=O)Nc1nc2ccccc2s1`, for which the z-score in [1] was -0.0695; in test [2], -0.898; in [3], 0.0669; in test [4], -1.01; in [5], -1.65; in test [6], -2.79. Besides, the z-score in [7] is -0.451 (inactive); in [8], -0.941; in test [9], -0.887; in test [10] it was -0.304 (inactive); in [11], -0.477; in test [12], 0.175 (inactive). Moreover, the z-score in [13] was 0.0007 (inactive); in [15], 1.44 (inactive); in [16], 0.297 (inactive); in [17], -0.61 (inactive); in test [18], 0.0717 (inactive); in test [19] it was -0.0867. Moreover, the composite z-score in test [14] is -0.399 (inactive); in test [20], 0.0114.

For the compound `CN(C)CCCNC(=O)[C@@]1(c2ccc([N+](=O)[O-])cc2)CC(=O)N(CC23CC4CC(CC(C4)C2)C3)[C@@H]1c1ccc(CO)cc1`, the z-score in test [1] was -3.74; in test [2], 0.0309; in [3], -5.05; in [4], -3.8; in test [5], -4.03; in test [6], -1.58. For the same compound, the z-score was 0.303 (inactive) in [7]; -1.04 in [8]; -2.33 in [9]; -4.78 (inactive) in test [10]; -6.19 in test [11]; -16.2 (active) in test [12]. Moreover, the z-score in test [13] is -8.92 (active); in [15], 0.472 (inactive); in [16] it was -8.93 (active); in test [17], 0.325 (inactive); in test [18], -2.4 (inactive); in test [19], -6.48. Moreover, the composite z-score in [14] is 0.687 (inactive); in [20] it was 0.0896.

As for `COCCOC(=O)N1C(=O)[C@@]2(c3cc(C#Cc4ccc(OC)cc4)ccc31)[C@H](C(=O)N1CCN(c3ncccn3)CC1)[C@H]1C(=O)O[C@H](c3ccccc3)[C@H](c3ccccc3)N1[C@@H]2c1ccccc1OCCO`, the z-score is -0.457 in test [1]; 0.0076 in test [2]; 0.149 in test [3]; 0.325 in [4]; 0.204 in [5]; 0.57 in test [6]. Also, the z-score in [7] is 2.03 (inactive); in test [8] it was -0.403; in test [9], -1.41; in test [10] it was -0.785 (inactive); in [11], 0.205; in test [12] it was 2.91 (inactive). For the same compound, the z-score is -0.353 (inactive) in test [13]; 3.8 (inactive) in [15]; 4.28 (inactive) in [16]; -0.269 (inactive) in [17]; 0.188 (inactive) in test [18]; 0.35 in [19]. Further, the composite z-score in test [14] was 0.27 (inactive); in test [20], -0.0928.

With `CCCC[C@@H]1C[C@H]1[C@@H](NC(=O)c1cccnc1)c1ccc(-c2ccccc2)cc1`, the z-score in test [1] was -1.42; in test [2], -0.438; in [3], -0.886; in [4], -1.14; in test [5], -2.21; in test [6], -0.608. Moreover, the z-score is -1.18 (inactive) in test [7]; -0.642 in [8]; -1.13 in test [9]; 3.07 (inactive) in [10]; 1.6 in test [11]; -3.34 (inactive) in test [12]. In addition, the z-score in [13] is 1.1 (inactive); in [15], -0.0982 (inactive); in test [16] it was -0.402 (inactive); in [17] it was -0.88 (inactive); in test [18], -0.762 (inactive); in [19], 2.9. Moreover, the composite z-score in test [14] is -0.106 (inactive); in test [20], 0.0302.

On to `O=C1C[C@@](C(=O)NCC(F)(F)F)(c2ccc([N+](=O)[O-])cc2)[C@@H](c2ccc(CO)cc2)N1C1CCCCC1`, for which the z-score in [1] was -0.113; in test [2], -1.03; in test [3], 0.268; in test [4], -1.34; in test [5] it was 0.258; in test [6] it was 0.0995. In addition, the z-score in [7] was -1.12 (inactive); in [8] it was 0.685; in [9] it was 0.0421; in [10] it was 0.423 (inactive); in [11], -0.289; in test [12], -0.693 (inactive). Besides, the z-score in [13] is -0.39 (inactive); in [15] it was 0.416 (inactive); in [16], -0.815 (inactive); in test [17] it was 0.659 (inactive); in test [18], 0.0421 (inactive); in [19] it was -0.12. The composite z-score in [14] is -0.356 (inactive); in test [20] it was -0.209.

On to `CC(C)CNC(=O)[C@@H]1c2ccccc2C(=O)N(Cc2cc(F)cc(C(F)(F)F)c2)[C@H]1c1ccc(CO)cc1`, for which the z-score in [1] is 2.21; in [2] it was -0.979; in test [3] it was 1.37; in test [4], -0.215; in test [5], 0.857; in test [6], 2.31. Also, the z-score in test [7] is 0.299 (inactive); in [8], -0.137; in [9], 0.205; in test [10] it was 0.317 (inactive); in test [11], 0.564; in [12], -0.874 (inactive). In addition, the z-score in test [13] is 0.895 (inactive); in test [15] it was 0.801 (inactive); in test [16] it was -0.604 (inactive); in [17], 1.84 (inactive); in test [18] it was 1.42 (inactive); in test [19], 1.16. The composite z-score in test [14] was 0.369 (inactive); in test [20], 0.0651.

Regarding `CC(C)C(O)C1C=CC2C(=O)N(C)C(=O)C2N1N(c1ccccc1)c1ccccc1` (stereo not given), the z-score in test [1] was -0.659; in test [2], -1.24; in [3] it was 0.689; in test [4], 0.0007; in test [5] it was 0.0729; in test [6] it was -0.0204. In addition, the z-score in test [7] was -0.291 (inactive); in test [8], -0.286; in test [9], -0.387; in test [10], -0.391 (inactive); in test [11], 0.207; in test [12], 0.72 (inactive). Further, the z-score in test [13] was -1.62 (inactive); in [15], 0.186 (inactive); in [16], 0.879 (inactive); in test [17], -0.841 (inactive); in [18], 0.195 (inactive); in test [19] it was -0.583. The values for the composite z-score in test [14] and in test [20] were 0.85 (inactive) and 0.23, respectively.
